Assay outcomes: PubChem, Sanford-Burnham Center for Chemical Genomics
SENP8 block-1 – human SENP8 protease inhibitors, primary screen, biochemical, fluorescence, Nedd8 protein substrate, uHTS; Sentrin-specific protease 8 (Homo sapiens), Q96LD8; recombinant SENP8; inhibition, % at 20 µM; 360,000 tested, 0.64% active; in the data active = inhibition mostly above about 40%, no sharp cut-off; inactive = mostly below about 27%
Target sequence (Q96LD8 whole entry, looked up): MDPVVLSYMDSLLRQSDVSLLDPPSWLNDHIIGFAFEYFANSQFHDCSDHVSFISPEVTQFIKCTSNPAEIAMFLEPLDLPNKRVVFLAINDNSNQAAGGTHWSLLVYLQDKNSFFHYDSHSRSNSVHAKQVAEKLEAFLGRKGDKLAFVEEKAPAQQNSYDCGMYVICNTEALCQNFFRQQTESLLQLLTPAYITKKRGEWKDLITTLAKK
SENP6 inh – SENP6 protease inhibitors, primary screen, biochemical, luminescence, uHTS. Sentrin-specific protease 6 (Homo sapiens), Q9GZR1. inhibition, % at 10 µM. 330,000 tested, 1.8% active. Recombinant SENP6 catalytic domain, aminoluciferin luminescence;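 active = inhibition above about 50% at the single tested dose, limit read from the data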
Target sequence (Q9GZR1 628-1112 limits assumed): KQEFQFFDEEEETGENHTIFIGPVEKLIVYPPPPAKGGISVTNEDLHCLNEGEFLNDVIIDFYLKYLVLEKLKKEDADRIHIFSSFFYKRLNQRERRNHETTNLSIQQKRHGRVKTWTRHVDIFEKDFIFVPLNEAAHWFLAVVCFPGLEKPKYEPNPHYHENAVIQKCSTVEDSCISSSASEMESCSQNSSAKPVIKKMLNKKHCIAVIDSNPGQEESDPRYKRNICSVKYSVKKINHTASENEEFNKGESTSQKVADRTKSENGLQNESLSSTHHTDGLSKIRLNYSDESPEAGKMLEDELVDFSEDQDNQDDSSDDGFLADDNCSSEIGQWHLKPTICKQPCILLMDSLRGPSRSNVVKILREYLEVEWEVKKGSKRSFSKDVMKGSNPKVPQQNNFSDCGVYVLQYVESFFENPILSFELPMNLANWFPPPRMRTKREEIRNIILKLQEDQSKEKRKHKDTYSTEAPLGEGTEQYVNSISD
PPC-1+TRAIL kill – compounds killing PPC-1 cancer cells with TRAIL present, primary screen, TRAIL potentiator project, ATPLite luminescence, uHTS; AID 1443, 2008; cell killing (% activity), % at 4 µM or 5 µM; 220,000 tested, 0.41% active; PPC-1 cells + TRAIL, ATPLite viability luminescence;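 active = cell killing above 50% in the first pass at 4 µM, then a duplicate retest at 5 µM averaging 50% or more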
SENP7 inh – SENP7 protease inhibitors, primary screen, biochemical, luminescence, uHTS; recombinant SENP7, Z-RLRGG-aminoluciferin luminescence, 40 min; 330,000 tested, 1.5% active; inhibition, % at 5 µM; Sentrin-specific protease 7 (Homo sapiens), Q9BQF6;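 active = inhibition above about 50% at the single test dose, limit read from the data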
SENP8 block-2 – SENP8 protease inhibitors, primary screen, biochemical, luminescence | Sentrin-specific protease 8 (Homo sapiens), Q96LD8 | purified SENP8, Z-RLRGG-aminoluciferin cleavage | inhibition, % at 10 µM | 330,000 tested, 1.2% active | AID 2540, 2010; in the data active = inhibition above about 50%
TRAIL sens C8 – viability loss with TRAIL in NB7+C8 cells, primary screen, TRAIL sensitizer project, cell-based, ATPlite luminescence | inhibition (viability loss, TRAIL sensitization), % at 10 µM | 360,000 tested, 1% active;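 active = compounds causing at least 50% loss of cell viability in the single-dose screen, relative to plate controls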
SENP8 conf – SENP8 protease inhibitors, retest, confirmation, biochemical, luminescence, single concentration; Recombinant SENP8, Z-RLRGG-aminoluciferin luminescence, 60 min; inhibition, % at 12.5 µM; 6,200 tested, 40% active; shares compounds with SENP7 inh; AID 488912, 2010;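 active = mean inhibition across replicates above about 50%, limit read from the data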
SENP6 conf – SENP6 protease inhibitors, confirmation, biochemical, luminescence, single concentration | shares compounds with SENP7 inh | recombinant SENP6, Z-RLRGG-aminoluciferin luminescence | inhibition, % at 12.5 µM | 6,200 tested, 58% active
SENP7 conf – SENP7 protease inhibitors, retest, confirmation, biochemical, luminescence, single concentration; shares compounds with SENP7 inh; recombinant SENP7, Z-RLRGG-aminoluciferin luminescence, 40 min; inhibition, % at 12.5 µM; 6,200 tested, 69% active; AID 488917, 2010
Casp3 SENP sel – caspase-3 protease inhibitors, confirmation, selectivity assay for SENP inhibitor project, biochemical, single concentration; shares compounds with SENP7 inh; purified caspase-3, Z-DEVD-aminoluciferin luminescence, 60 min; inhibition, % at 12.5 µM; 6,200 tested, 60% active; AID 488918, 2010;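 active = mean inhibition above about 50%, limit read from the data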
SENP luc ctr – counter-screen for SENP inhibitors: luminescence interference; shares compounds with SENP7 inh; Pre-incubated SENP8/Z-RLRGG-aminoluciferin, luciferase luminescence interference; inhibition, % at 12.5 µM; 6,200 tested, 39% active; AID 488919;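 active = mean inhibition above about 50% when retested at one dose, limit read from the data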
A number is an active result; - = inactive; . = not tested or not shown. This is a sample that favours compounds with a hit; in the whole collection about 3% have one here.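 Rule for the calls, unless noted: active = mean inhibition above about 50% in the one-dose retest (limit read from the data); inactive = the rest.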

SMILES | SENP8 block-1 | SENP6 inh | PPC-1+TRAIL kill | SENP7 inh | SENP8 block-2 | TRAIL sens C8 | SENP8 conf | SENP6 conf | SENP7 conf | Casp3 SENP sel | SENP luc ctr
O=C(CCl)Oc1ccc2occ(C(=O)c3cccs3)c2c1 | - | 63 | - | - | - | - | - | - | 66 | - | -
O=C(Nc1nnc([C@@H]2C[C@H](O)[C@@H](CO)O2)s1)Nc1ccccc1Oc1ccccc1 | - | . | . | . | . | - | . | . | . | . | .
C(=C\c1nnc(-c2cccs2)o1)/c1ccccc1 | - | 81 | - | - | 74 | - | - | 61 | 88 | 65 | -
Cc1cc(NC(=O)c2ccc3nccnc3c2)ccc1Br | - | - | . | - | - | - | . | . | . | . | .
CCCc1c(C(=O)N/N=C/C(C)=C/c2ccccc2)nnn1-c1nonc1N | - | - | . | - | - | - | . | . | . | . | .
CCN(CC)c1ccc(C(=O)OCC(=O)Nc2sccc2C#N)cc1 | - | 69 | - | - | - | - | - | - | 70 | - | -
Cc1c(Cl)cnc(NC(=O)COC(=O)c2ccc([N+](=O)[O-])s2)c1Cl | - | 71 | - | - | - | - | - | 76 | - | - | -
CCc1noc(C)c1C(=O)Nc1cccc2ncccc12 | - | - | . | - | - | - | . | . | . | . | .
CCOC(=O)c1ccccc1N/C=C/C(=O)c1ccccc1 | - | 50 | . | - | - | - | - | - | 64 | - | -
COc1ccc(C)cc1NC(=O)c1cc2c(s1)CCC2 | - | - | - | - | - | - | . | . | . | . | .
COc1cc(C(=O)NCC(c2cccs2)N2CCOCC2)ccc1OCc1ccc(Cl)cc1 (stereo not drawn) | - | . | . | . | . | - | . | . | . | . | .
Cc1cc(C)n(-c2ccc(C(=O)Nc3nc4ccccc4s3)cc2)n1 | - | - | - | - | - | - | . | . | . | . | .
CC1=NN(C(N)=S)C(=O)C1N=Nc1ccccc1C (stereo not drawn) | - | - | - | - | 75.0 | - | - | - | 58.1 | 70.1 | -
Cc1cc(C(=O)Nc2ccc(N3CCCC3)c(Cl)c2)ccc1[N+](=O)[O-] | - | 60 | - | 52 | - | - | - | - | 65 | - | -
O=C(Nc1nc2ccccc2s1)c1ccc([N+](=O)[O-])o1 | - | 76 | . | 60 | 50 | - | - | - | - | - | -
Cc1ccnc(NC(=O)c2ccccc2[N+](=O)[O-])c1 | - | - | - | - | - | - | . | . | . | . | .
O=C(/C=C/c1ccccc1Cl)Nc1cccnc1 | - | 93 | . | 93 | 86 | - | - | 92 | 100 | 89 | 90
COc1ccc(-c2cc3ccc(OCc4nn[nH]n4)cc3oc2=O)cc1OC | - | 75.9 | - | 65.2 | 50.7 | - | 66.8 | 66.2 | 90.6 | 84.8 | 72.2
O=C(COC(=O)Cn1cnc2ccccc21)Nc1cc(S(=O)(=O)N2CCOCC2)ccc1Cl | - | - | - | - | - | - | . | . | . | . | .
Cc1ccc(NC(=O)c2ccccc2)cc1 | - | - | - | 50 | - | - | - | - | 78 | 72 | 54
O=C(Nc1ccc(Cl)c(Cl)c1)Nc1ccccc1C(=O)O | - | 100 | - | 101 | 98 | 63 | - | 101 | 104 | 100 | 100
Oc1ccccc1-c1cc(-c2cccc(F)c2)n[nH]1 | - | 93 | - | 88 | 88 | - | 95 | 95 | 100 | 64 | 74
O=C(c1ccccc1)c1cc2ccccc2o1 | - | 74 | - | 65 | 51 | - | - | 58 | 82 | 53 | -
Nc1ccc2nc(-c3ccc(Cl)cc3)[nH]c2c1 | - | 75.3 | - | 62.7 | 65.9 | - | 79.8 | 81.0 | 54.3 | - | 81.0
CSc1cccc(NC(=O)Cn2cccc2)c1 | - | - | - | - | - | - | . | . | . | . | .
SMILES | SENP8 block-1 | SENP6 inh | PPC-1+TRAIL kill | SENP7 inh | SENP8 block-2 | TRAIL sens C8 | SENP8 conf | SENP6 conf | SENP7 conf | Casp3 SENP sel | SENP luc ctr
C[N+](C)(C)CCC(=O)N1C/C(=C/c2ccccc2)C(=O)/C(=C\c2ccccc2)C1 | - | . | . | . | . | - | . | . | . | . | .
Cc1cccc(C)c1NC(=O)C1(C)CSCC(=O)N1Cc1ccco1 (stereo not drawn) | - | . | . | . | . | - | . | . | . | . | .
Fc1ccc(-c2nnc(-c3ccc(F)cc3)o2)cc1 | - | 52 | . | 60 | - | - | - | - | - | - | -
CC(C)Cc1nnc(NC(=O)CCC(=O)NC2CCCCCC2)s1 | - | - | . | - | - | - | . | . | . | . | .
O=c1[nH]c(Nc2ccccc2)cc2cc(Br)ccc12 | - | 96 | . | 94 | 97 | - | 96 | 98 | 96 | 95 | -
CN1CCN(C(=O)CCN2C(=O)/C(=C/c3cccc(Br)c3)SC2=S)CC1 | - | - | . | - | - | - | . | . | . | . | .
COc1ccc(N2CCN(C3CCCN(Cc4cccc(C(C)=O)c4)C3)CC2)cc1 (stereo not drawn) | - | - | . | - | - | - | . | . | . | . | .
CCc1ccc(C2=NN(CCC(=O)NCc3cccs3)C(=O)CC2)cc1 | - | - | - | - | - | - | . | . | . | . | .
N/C(=N\OC(=O)c1ccccc1)c1ccncc1 | - | - | - | - | - | - | . | . | . | . | .
COc1ccc(C2CC=C(C(C)=O)CN2S(=O)(=O)c2ccc(Cl)cc2)cc1 (stereo not drawn) | - | . | . | . | . | - | . | . | . | . | .
Oc1ccccc1-c1cc(-c2ccccc2Cl)[nH]n1 | - | 94 | - | 95 | 95 | - | 98 | 99 | 102 | 85 | 95
O=C(COC(=O)Cc1ccc(Br)cc1)Nc1ccc(Cl)cn1 | - | - | . | - | - | - | . | . | . | . | .
Cc1nc2ccc(-c3nc4ccccc4o3)cc2[nH]1 | - | - | - | 62 | - | - | 63 | 59 | 84 | 60 | 64
Cc1c(C(=O)Nc2cccc(F)c2)cnn1-c1ccccc1 | - | - | . | - | - | - | . | . | . | . | .
Cc1nc(NS(=O)(=O)c2ccccc2)sc1NC(=O)OC(C)C | - | - | - | 98 | - | - | - | - | - | - | -
COc1ccc(-c2cccc(N3CCN(c4ccccn4)CC3)n2)cc1OC | - | . | . | . | . | - | . | . | . | . | .
